# Results published in the antibiotic and cytotoxicity screens of Wong et al. (2023).
# Out of some 39,000 compounds screened, about 3,300 (8.5%) were called active. The entries come from a sample that favours actives as a whole.
# System: HepG2
# Assay: cytotoxicity call (relative viability < 0.9)
# Conditions: 10 µM
row,Compound,cytotoxicity call
1,O=C(OC[C@H]1O[C@@H](OC(=O)c2cc(O)c(O)c(O)c2)[C@H](O)[C@@H](O)[C@@H]1O)c1cc(O)c(O)c(O)c1,inactive
2,Cc1ccc(S[C@]2(C(=O)NCC(C)C)CC(=O)N(Cc3ccccc3C(F)(F)F)[C@@H]2c2ccc(CO)cc2)cc1,inactive
3,C[C@@H]1CN([C@H](C)CO)C(=O)Cc2cc(NC(=O)Nc3ccc(F)cc3)ccc2O[C@H]1CN(C)CC1CCCCC1,active
4,O=C(C[C@H]1C[C@@H]2c3cc(NC(=O)c4ccc5c(c4)OCO5)ccc3O[C@@H]2[C@H](CO)O1)NCC(F)(F)F,inactive
5,C[C@H](CO)N1C[C@H](C)[C@@H](CN(C)C(=O)c2cc(Cl)cc(Cl)c2)OCc2ccccc2-c2c(n(C)c3ccccc23)C1=O,active
6,C[C@@H]1CN([C@@H](C)CO)C(=O)c2cc(NS(=O)(=O)c3cccs3)ccc2O[C@@H](C)CCCCO[C@H]1CN(C)C(=O)Nc1cccc2ccccc12,inactive
7,O=c1cccn[nH]1,inactive
8,Cc1noc(C)c1NC(=O)Nc1ccc2c(c1)C(=O)N([C@H](C)CO)C[C@@H](C)[C@H](CN(C)Cc1ccc3c(c1)OCO3)OCCCC[C@H](C)O2,inactive
9,C[C@@H]1CN([C@H](C)CO)C(=O)c2cc(NS(=O)(=O)c3ccc(F)cc3)ccc2O[C@@H]1CN(C)Cc1ccc(-c2ccccc2)cc1,active
10,CC(=O)OCC(=O)C1(O)CCC2C3CCC4=CC(=O)CCC4(C)C3C(O)CC21C (configuration not stated),inactive
11,COc1ccc(S(=O)(=O)Nc2ccc3c(c2)C(=O)N([C@H](C)CO)C[C@@H](C)[C@H](CN(C)Cc2ccccc2)OCCCC[C@H](C)O3)cc1,inactive
12,Cc1ccc(S(=O)(=O)N(C)C[C@@H]2OCCCC[C@H](C)Oc3ccc(NC(=O)Nc4ccc(C(F)(F)F)cc4)cc3C(=O)N([C@H](C)CO)C[C@H]2C)cc1,inactive
13,C[C@@H]1CN([C@H](C)CO)C(=O)c2cc(NC(=O)Nc3cccc4ccccc34)ccc2O[C@@H]1CN(C)Cc1ccc(C(=O)Nc2ccccc2N)cc1,active
14,O=C(C=Cc1ccc(O)c(O)c1)C=C(O)C=Cc1ccc(O)c(O)c1,active
15,C[C@H](CO)N1C[C@H](C)[C@H](CN(C)C(=O)Nc2cccc3ccccc23)Oc2ccc(NC(=O)Nc3ccc4c(c3)OCO4)cc2C1=O,inactive
16,Cn1c([N+](=O)[O-])cnc1COC(N)=O,inactive
17,C=CCC[C@@H](Cc1ccc(F)cc1)C(=O)O[C@H](CNC(=O)[C@@H](CC=C)CC(=O)N(CCO)Cc1ccccc1)c1ccccc1,inactive
18,CC1C=CC=CC=CC=CC=CC=CC=CC(OC2OC(C)C(O)C(N)C2O)CC2OC(O)(CC(O)CC(O)C(O)CCC(O)CC(O)CC(=O)OC(C)C(C)C1O)CC(O)C2C(=O)O (configuration not stated),inactive
19,C[C@H]1CN([C@@H](C)CO)C(=O)c2cc(C#Cc3ccccc3F)cnc2O[C@@H]1CN(C)S(=O)(=O)c1ccccc1,inactive

row,Compound,cytotoxicity call
1,Cc1noc(C)c1S(=O)(=O)Nc1ccc2c(c1)CC(=O)N([C@H](C)CO)C[C@@H](C)[C@H](CN(C)Cc1ccc(Oc3ccccc3)cc1)O2,inactive
2,CN(C)CC(=O)N[C@H]1CC[C@H](CCNC(=O)C2CCC2)O[C@H]1CO,inactive
3,CCCCC1C(=O)N(c2ccccc2)N(c2ccccc2)C1=O,inactive
4,CN[C@H]1CN(c2ccc3c(=O)c(C(=O)O)cn(-c4nccs4)c3n2)C[C@@H]1OC,inactive
5,COCCOC(=O)N1C(=O)[C@@]2(c3cc(C#Cc4ccc(OC)cc4)ccc31)[C@H](c1ccc(OCCO)cc1)N1[C@H](c3ccccc3)[C@H](c3ccccc3)OC(=O)[C@H]1[C@@H]2C(=O)NC[C@H](O)c1ccccc1,inactive
6,Cc1noc(C)c1NC(=O)N(C)C[C@H]1Oc2ccc(NC(=O)Nc3cccc4ccccc34)cc2C(=O)N([C@H](C)CO)C[C@@H]1C,inactive
7,COc1ccc(CN(C)C[C@@H]2OCCCC[C@H](C)Oc3ccc(NC(=O)Nc4c(C)noc4C)cc3C(=O)N([C@H](C)CO)C[C@H]2C)cc1,inactive
8,C[C@@H]1CCCCO[C@H](CN(C)C(=O)CCC(F)(F)F)[C@H](C)CN([C@H](C)CO)C(=O)c2cc(NS(=O)(=O)c3ccc(Cl)cc3)ccc2O1,inactive
9,C[C@@H]1CCCCO[C@@H](CN(C)CC2CC2)[C@@H](C)CN([C@H](C)CO)C(=O)c2cc(NC(=O)Nc3ccccc3)ccc2O1,inactive
10,C[C@H](CO)N1C[C@H](C)[C@@H](CN(C)C(=O)Nc2ccc3c(c2)OCO3)Oc2ccc(NS(C)(=O)=O)cc2C1=O,inactive
11,Cc1noc(C)c1S(=O)(=O)N(C)C[C@@H]1OCCCC[C@@H](C)Oc2ccc(NC(=O)Nc3cccc4ccccc34)cc2C(=O)N([C@@H](C)CO)C[C@H]1C,inactive
12,C[C@@H]1CN([C@H](C)CO)C(=O)c2cc(NC(=O)Nc3ccc(C(F)(F)F)cc3)ccc2O[C@H]1CN(C)S(=O)(=O)c1ccc(Cl)cc1,active
13,COc1ccc(NC(=O)Nc2ccc3c(c2)C(=O)N([C@H](C)CO)C[C@@H](C)[C@@H](CN(C)S(=O)(=O)c2ccccc2)OCCCC[C@H](C)O3)cc1,inactive
14,C[C@H]1CN([C@@H](C)CO)C(=O)c2cc(NC(=O)Nc3ccccc3)ccc2O[C@H]1CN(C)Cc1ccc(C(F)(F)F)cc1,inactive
15,COc1cc(CN2CCC(C(=O)N[C@@H](c3ccc(-c4ccccc4)cc3)c3cnccn3)CC2)cc(OC)c1,active
16,CN[C@H]1[C@@H](O[C@H]2[C@@H](O[C@H]3[C@@H](O)[C@@H](O)[C@@H](NC(=N)N)[C@@H](O)[C@@H]3NC(=N)N)O[C@@H](C)[C@@]2(O)C=O)O[C@@H](CO)[C@@H](O)[C@@H]1O.CN[C@H]1[C@@H](O[C@H]2[C@@H](O[C@H]3[C@@H](O)[C@@H](O)[C@@H](NC(=N)N)[C@@H](O)[C@@H]3NC(=N)N)O[C@@H](C)[C@@]2(O)C=O)O[C@@H](CO)[C@@H](O)[C@@H]1O.O=S(=O)(O)O.O=S(=O)(O)O.O=S(=O)(O)O,inactive
17,C[C@@H]1[C@@H]([Si](C)(C)F)[C@H](CC(=O)N2Cc3ccccc3C[C@H]2CO)O[C@@]12C(=O)N(c1ccccc1)c1ccccc12,inactive
18,C[C@@H]1CN([C@@H](C)CO)C(=O)c2cc(NC(=O)Nc3ccccc3)ccc2O[C@@H]1CN(C)S(C)(=O)=O,inactive
19,COc1cccc(OC)c1C(=O)NN,inactive

row,Compound,cytotoxicity call
1,COc1ccc2c3c([nH]c2c1)[C@H](CO)N(Cc1ccc(cc1)Cl)C[C@]13CCN(CCc2ccccc2)CC1,active
2,COc1cccc(S(=O)(=O)Nc2ccc3c(c2)[C@H]2C[C@H](CC(=O)NC4CCCCC4)O[C@H](CO)[C@H]2O3)c1,inactive
3,C[C@H](CO)N1C[C@H](C)[C@H](CN(C)C(=O)Nc2cccc3ccccc23)Oc2ccc(NC(=O)C3CCCCC3)cc2C1=O,inactive
4,CC[C@H]1OC(=O)[C@H](C)[C@@H](O[C@H]2C[C@@](C)(OC)[C@@H](O)[C@H](C)O2)[C@H](C)[C@@H](O[C@@H]2O[C@H](C)C[C@H](N(C)C)[C@H]2O)[C@](C)(O)C[C@@H](C)[C@@H]2N[C@@H](COCCOC)O[C@H]([C@H]2C)[C@]1(C)O,inactive
5,Cc1noc(C)c1S(=O)(=O)Nc1ccc2c(c1)C(=O)N([C@H](C)CO)C[C@@H](C)[C@@H](CN(C)C(=O)Nc1ccc(F)cc1)OCCCC[C@@H](C)O2,inactive
6,CC(C)(C)[S@@](=O)N1Cc2cc(C(=O)N3CCCCC3)nc(-c3cccc(-c4cccc(C#N)c4)c3)c2[C@H]1CCO,inactive
7,COc1ccc(NC(=O)N(C)C[C@H]2OCCCC[C@@H](C)Oc3ccc(NC(=O)Cc4ccccc4)cc3C(=O)N([C@H](C)CO)C[C@@H]2C)cc1,inactive
8,COc1ccc(NC(=O)Nc2ccc3c(c2)C(=O)N([C@@H](C)CO)C[C@H](C)[C@@H](CN(C)S(=O)(=O)c2ccc(Cl)cc2)OCCCC[C@@H](C)O3)cc1,inactive
9,O=C1CN(S(=O)(=O)Cc2ccccc2)C[C@@H]2[C@H](c3ccc(C#Cc4ccc(F)cc4)cc3)[C@H](CO)N12,inactive
10,C[C@@H]1CN([C@H](C)CO)C(=O)c2cc(NS(=O)(=O)c3ccc(Cl)cc3)ccc2O[C@@H]1CN(C)C(=O)Nc1ccc(C(F)(F)F)cc1,active
11,CC(CC(=O)C1OC1(C)C)C1C(=O)CC2(C)C3=CCC4C(C)(C)C(OC5OCC(O)C(O)C5O)CCC45CC35C(O)CC12C (configuration not stated),active
12,O=C(N/N=C/[C@H](O)[C@H](O)[C@@H](O)[C@@H](O)CO)c1ccccc1O,active
13,Nc1cncc(Cl)n1,inactive
14,COc1ccc(NC(=O)N(C)C[C@@H]2OCCCC[C@@H](C)Oc3ccc(NS(=O)(=O)c4ccc(F)cc4)cc3C(=O)N([C@H](C)CO)C[C@H]2C)cc1,inactive
15,O=C1O[C@@H](c2ccccc2)[C@@H](c2ccccc2)N2[C@@H](c3ccc(O)cc3)[C@]3(C(=O)Nc4ccccc43)[C@@H](C(=O)Nc3nc4ccccc4s3)[C@H]12,inactive
16,C[C@H](CO)N1C[C@H](C)[C@H](CN(C)S(=O)(=O)c2ccc(Cl)cc2)Oc2ccc(NC(=O)c3ccncc3)cc2CC1=O,inactive
17,C[C@H](CO)N1C[C@H](C)[C@H](CN(C)C(=O)c2ccc3c(c2)OCO3)Oc2ncc(C3=CCCC3)cc2C1=O,inactive
18,C[C@@H]1CCCCO[C@@H](CN(C)C(=O)Nc2ccc3c(c2)OCO3)[C@@H](C)CN([C@H](C)CO)C(=O)c2cc(NS(=O)(=O)c3ccc(F)cc3)ccc2O1,inactive
19,C[C@H]1CN([C@@H](C)CO)C(=O)Cc2cc(NC(=O)Nc3ccc4c(c3)OCO4)ccc2O[C@@H]1CN(C)S(C)(=O)=O,inactive
